Records with an inconclusive call do not appear. Unmarked numbers belong to inactive results. Activity calls are given as the source filed them. Calls come from the whole dose curve; as a rule, active = well fitted inhibition curve with a large enough effect; inconclusive = small, poorly fitted or top-dose-only effect; inactive = no such curve, though single readings can be large or run the other way. Numbered stars: 1 amine (or outer) side, 2 acyl side, 3 side chain; on linkers, the order of the positions; unused ones are H or OH. Bridge positions count the residues as written; N and C are the ends. Square brackets hold non-standard residues; d marks the D form. Peptide text beside a SMILES is read from it. I, II: the chains in the order shown. Actinocin(9to1) = Cc1c2oc3c(C)ccc(C(=O)[*:1])c3nc-2c(C(=O)[*:2])c(N)c1=O; NMeV = CN[C@H](C(=O)O)C(C)C; Sar = CNCC(=O)O
% is set by controls: 0 for no effect and ±100 for the full control effect; potency is the fitted concentration of half-maximal effect.

The experiment can be described thus: qHTS to identify inhibitors of the type 1 interferon - major histocompatibility complex class I in skeletal muscle: Secondary screen by immunofluorescence.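 For activity change, negative = inhibition: digitonin at 100 µM served as the cytotoxic control.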 Note: nearly all actives have a fitted effect of over 70% in size. Particulars: C25cl48 myoblasts, IFN-b induced HLA-ABC immunofluorescence, 24 h, Viability; series mostly up to 49.8 µM; activity change, negative = inhibition: at the top concentration. From the text: Assay Submitter (PI): Travis B. Kinder Ph.D. & James Inglese Ph.D. Assay Development and Screening Technology Laboratory (ADST) National Center for Advancing Translational Sciences (NCATS), Rockville, MD National Institute of Health (NIH), Bethesda, Maryland Idiopathic inflammatory myopathies, collectively referred to as myositis, are a group of rare autoimmune diseases characterized by skeletal muscle inflammation, weakness, and usually accompanied by systemic pathologies of the skin, lungs, or vasculature. Current immunosuppressive therapies and glucocorticoids are often not curative and are accompanied by harsh side effects, especially in children with juvenile myositis. We initiated a drug repurposing and development program to identify more targeted, less toxic therapeutics to treat myositis. Although its cause is not known, muscle from a subset of patients have an abundance of the inflammatory type 1 interferon (IFN) and a down-stream product major histocompatibility complex class I (MHC class I), which are both thought to contribute to damage and weakness. We conducted quantitative high throughput screening (qHTS) on 6,576 compounds (4,679 unique) through a series of cell-based assays to identify those that inhibit the IFN-stimulated expression of MHC class I in muscle precursor cells (myoblasts). The compound identification and evaluation strategy utilized a primary screen with reporter-tagged MHC class I in genome-engineered myoblasts, ATP content counter screen for viability, HLA-ABC immunofluorescence secondary screen, and HLA-B RT-qPCR tertiary screen. To verify activity of compounds identified by qHTS in HLA-B HiBit reporter cells, compounds were assayed by high throughput HLA-ABC immunofluorescence. Briefly, 216 compounds identified from primary and counter screening as inhibitory with minimal cytotoxicity were dispensed into black/clear bottom […] using acoustic dispensing in an 11-point, 1:3 titration with a high final concentration of 50 uM. Normal immortalized human myoblasts C25cl48 were added to the plates with 4.0 ng/ml human IFN-beta for 24 hours, fixed, stained by immunofluorescence for HLA-ABC protein, nuclei, and cell body, and analyzed by laser scanning cytometry as described by Auld et al., 2006. References: Auld DS, Johnson RL, Zhang Y, Veith H, Jadhav A, Yasgar A, Simeonov A, Zheng W, Martinez ED, Westwick JK, Austin CP, Inglese J. 2006. Fluorescent protein-based cellular assays analyzed by laser-scanning microplate cytometry in 1536-well plate format. Methods Enzymol 414:566-89. doi:10.1016/S0076-6879(06)14029-X
PROTOCOL TABLE (as described by Inglese et al., 2007) SEQUENCE No. (e.g., 1, 2, 3, etc.); […] (e.g., Cells, Incubation, Reagent, etc.); VALUE; DESCRIPTION 0; Compounds; 25 nl; Follow-up compounds dispensed at 25 nl/well with Labcyte Echo 655 acoustic dispenser in triplicate Aurora ChemLib 1536K black/clear bottom, low base, TC 1536-well plates (00019324). Also dispensed 25 nl/well DMSO control, ruxolitinib IFN-b inhibitor control titration, and digitonin cytotoxic control 1a; Cells; 5 uL; Multidrop Combi (Thermo Scientific) to seed 125 cells/well into eight plates in 5 ul/well of iHSKM growth medium (GM) without dexamethasone into columns 1+2. Add metal lids with gas-exchange holes 1b; Cells; 5 uL; Multidrop Combi (Thermo Scientific) to seed 125 cells/well into eight plates in 5 ul/well of iHSKM GM without dexamethasone + 4 ng/ml IFN-b into columns 3 - 48. […]
A general note: In qHTS, concentration-response curves come from the screen itself.
Regarding `COc1cccc2c1C(=O)c1c(O)c3c(c(O)c1C2=O)C[C@@](O)(C(=O)CO)C[C@@H]3O[C@H]1C[C@H](N)[C@@H](O)[C@H](C)O1`, the “activity change, negative = inhibition” value is 8.44%. The same measure, in the same setting: then `CC(C)(C)c1nc2c3cc[nH]c(=O)c3c3cc(F)ccc3c2[nH]1`, with -15.7%; and `COc1ncc(Nc2ncc(C(C)N3CCN(S(C)(=O)=O)CC3)cc2-c2nc(C)nc(N)n2)cc1F` (stereo not given), with -1.44%; and `O=c1[nH]c2cc(Cl)ccc2c(O)c1-c1ccc(Oc2ccccc2)cc1`, with 2.3%. Still for that read-out and setting: for `CC(C)[C@H](C(=O)Nc1ccc(C(=O)NO)cc1)c1ccccc1` the value was -1.44%. Still for that read-out and setting: then `CC(=O)NCC(=O)N1[C@@H]2CC[C@H]1c1ccc(Nc3ncc(C(F)(F)F)c(NC4CCC4)n3)cc12`, with -12.4%. `CC(=O)c1cnc2ccc(-c3cc(Cl)c(O)c(Cl)c3)nc2c1NC1CCC(CN(C)C)CC1` (stereo not given): the Potency was 14.5 µM (active).

For `Cc1ccc(C(N)=O)cc1Nc1nccc(-c2cn(C(C)C)c3cnccc23)n1`, the “activity change, negative = inhibition” value was 0.513% [at 99.5 µM]. With `C[C@H]1C[C@@H]2[C@H]([C@@H](O)C[C@@]3(C)[C@H]2CC[C@]3(O)C(=O)CO)[C@@]2(C)C=CC(=O)C=C12`, the “activity change, negative = inhibition” value was 1.81%.

Regarding `CCc1cnn2c(NCc3ccc[n+]([O-])c3)cc(N3CCCC[C@H]3CCO)nc12`, the “activity change, negative = inhibition” value is 1.64%.

Take `CCCCC(=O)OCC(=O)[C@H]1[C@H](C)C[C@H]2[C@@H]3C[C@H](F)C4=CC(=O)C=C[C@]4(C)[C@@]3(F)[C@@H](O)C[C@@]21C`: the “activity change, negative = inhibition” value was 15.7%. For the compound `COc1cc2c(cc1-c1c(C)noc1C)ncc1[nH]c(=O)n([C@H](C)c3ccccn3)c12`, the “activity change, negative = inhibition” value is 10.5%.

Consider `C/C=C1\NC(=O)[C@H]2CSSCCC=C[C@H](CC(=O)N[C@H](C(C)C)C(=O)N2)OC(=O)[C@H](C(C)C)NC1=O`, for which the Potency was 8.14 µM (active).

Consider `CC[C@@]1(O)C(=O)OCc2c1cc1n(c2=O)Cc2cc3cc(O)ccc3nc2-1`, for which the “activity change, negative = inhibition” value is -2.03%. For the compound `O=C1NC(=O)[C@@H](c2c[nH]c3ccccc23)[C@H]1c1cn2c3c(cccc13)CCC2`, the “activity change, negative = inhibition” value is 9.87%.

Regarding `NC(=O)Nc1sc(-c2ccc(F)cc2)cc1C(N)=O`, the “activity change, negative = inhibition” value was -1.64%. Regarding `C=CCNC1=C2C[C@@H](C)C[C@H](OC)[C@H](O)[C@@H](C)/C=C(\C)[C@H](OC(N)=O)[C@@H](OC)/C=C\C=C(/C)C(=O)NC(=CC1=O)C2=O`, the “activity change, negative = inhibition” value was 3.61%. As to `CN1CCN(c2cccc(Nc3nc4c(-c5ccc(S(C)(=O)=O)cc5)cccn4n3)c2)CC1`, the “activity change, negative = inhibition” value is -24.5%. Same read-out and setting: for `Cc1c2oc3c(C)ccc(C(=O)N[C@@H]4C(=O)N[C@H](C(C)C)C(=O)N5CCC[C@H]5C(=O)N(C)CC(=O)N(C)[C@@H](C(C)C)C(=O)O[C@@H]4C)c3nc-2c(C(=O)N[C@@H]2C(=O)N[C@H](C(C)C)C(=O)N3CCC[C@H]3C(=O)N(C)CC(=O)N(C)[C@@H](C(C)C)C(=O)O[C@@H]2C)c(N)c1=O` (I: T[dV]P[Sar][NMeV] / II: T[dV]P[Sar][NMeV]; ester I:1-I:C, II:1-II:C; linker I:N-II:N via Actinocin(9to1)) the value was -2.59%; for `CC[C@]1(O)C[C@H]2CN(CCc3c([nH]c4ccccc34)[C@@](C(=O)OC)(c3cc4c(cc3OC)N(C=O)[C@H]3[C@@](O)(C(=O)OC)[C@H](OC(C)=O)[C@]5(CC)C=CCN6CC[C@]43[C@@H]65)C2)C1`, 3.97%. The same measure, in the same setting: for `CC1(C)CC(=O)c2c(C(F)(F)F)nn(-c3ccc(C(N)=O)c(NC4CCC(O)CC4)c3)c2C1` (stereo not given) the value was -7.44%; for `Cc1ccc(-c2ncn(-c3ccc(Nc4nccc(-c5cccc(N6CCOCC6)c5)n4)cc3)n2)cn1`, -0.586%; for `N#CC[C@H](C1CCCC1)n1cc(-c2ncnc3[nH]ccc23)cn1`, -5.42%. Take `CCCCc1nc2cc(/C=C/C(=O)NO)ccc2n1CCN(CC)CC`: the “activity change, negative = inhibition” value was -17.6%. Same read-out and setting: for `CN(C)Cc1c(C(=O)NCCOc2ccc(C(=O)NO)cc2)oc2ccccc12` the value was -1.08%; for `CC(C)c1nn(-c2c(Cl)cccc2Cl)c2nc(Cc3ccc(OCCO)cc3)[nH]c(=O)c12`, -3.83%; for `CC[C@@]1(O)C(=O)OCc2c1cc1n(c2=O)Cc2cc3c(CN(C)C)c(O)ccc3nc2-1`, -1.12%. Take `Cc1ccc(C(=O)Nc2ccc(CN3CCN(C)CC3)c(C(F)(F)F)c2)cc1C#Cc1cnc2[nH]ncc2c1`: the Potency was 12.9 µM (active). Regarding `Cc1ncc(-c2ccnc(Nc3ccc(S(C)(=O)=O)cc3)n2)n1C(C)C`, the “activity change, negative = inhibition” value is 0.722%. Same read-out and setting: for `CCOC(=O)C1=C(C)NC2=C(C(=O)CC(C)(C)C2)C1c1ccc(-c2ccccc2)cc1` (stereo not given) the value was 13%; for `CC(=O)c1ccc2c(c1)c1cc(C(C)=O)ccc1n2CCNC(C)C`, 3.4%.

Consider `CC(C)(C)c1nc(-c2cccc(NS(=O)(=O)c3c(F)cccc3F)c2F)c(-c2ccnc(N)n2)s1`, for which the “activity change, negative = inhibition” value is 9.89%. The same measure, in the same setting: for `Cc1oncc1C(=O)Nc1ccc(C(F)(F)F)cc1` the value was -2.37%. On the same count and under the same terms, then `COc1cccc2c1C(=O)c1c(O)c3c(c(O)c1C2=O)C[C@@](O)(/C(CO)=N/NC(=O)CCCCCN1C(=O)C=CC1=O)C[C@@H]3O[C@H]1C[C@H](N)[C@H](O)[C@H](C)O1`, with 3.1%; and `CCS(=O)(=O)N1CC(CC#N)(n2cc(-c3ncnc4[nH]ccc34)cn2)C1`, with -2.18%. Consider `C=CC(=O)N1CCc2ccc(-n3c(=O)ccc4cnc5ccc(-c6cnn(C)c6)cc5c43)cc21`, for which the Potency was 16.2 µM (active). For the compound `CCc1cc(C(N)=O)ccc1-n1nc(C(C)C)c2c(-n3cnc(-c4cnn(C)c4)c3)ccnc21`, the “activity change, negative = inhibition” value is 0.722%. On the same count and under the same terms, for `C[C@@H]1CCN(C(=O)CC#N)C[C@@H]1N(C)c1ncnc2[nH]ccc12` the value was 0.722%; for `O=C(/C=C\n1cnc(-c2cc(C(F)(F)F)cc(C(F)(F)F)c2)n1)NNc1cnccn1`, -8.84%; for `CN1CCN(C(=O)c2ccc3cc(CCNc4ncnc5ccc(C#N)cc45)ccc3c2)CC1`, 3.61%.

The values are drawn from PubChem BioAssay AID1347414 (National Center for Advancing Translational Sciences (NCATS), 2020).
